The sequences below were run against POU1 (OCT1 POU domain);BOB1 (OBF1, OCA-B) (human;human, UniProt P14859;Q16633 260-458;1-256, |) (assay: EMSA-SELEX-seq; with BOB1 (ternary complex band); 20 mM Tris-HCl pH 7.6, 140 mM NaCl, 10% glycerol, 0.5 mM EDTA, 0.05% Triton X-100, 0.1 mg/mL BSA, 0.1 mg/mL poly(dI-dC), 5 mM DTT, room temperature, 20 min; high values mean tight binding). Settings: protein: recombinant;recombinant; copies: 1;1; dsDNA, one strand shown.
Summary of the method: (§1)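 Binding preference means the percentage of sequenced 8-mers matching a motif pattern. Tagged POU-domain proteins (30 ng), expressed in E. coli BL21, purified under denaturing conditions and renatured, were mixed with 300 ng of a PCR-amplified double-stranded random 35-nt library, with or without 28 ng coactivator protein, for 20 min at RT in 20 μL Tris–HCl pH 7.6 binding buffer. Selection was repeated over four rounds of excising complex bands from native 6% PAGE, eluting and PCR amplification, followed by Illumina sequencing.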
With ATCGCAAA the binding signal was 0.0816 % of ANNNNAAN 8-mers.
For AAGAGAAA, the binding signal was 0.0531 % of ANNNNAAN 8-mers.
In the case of ACACAAAA, the binding signal is reported as 0.0644 % of ANNNNAAN 8-mers.
ACAGAAAG was tested, and the binding signal was 0.0281 % of ANNNNAAN 8-mers.
For AATTGAAG, the binding signal was 0.0624 % of ANNNNAAN 8-mers.
ACTGAAAT was tested, and the binding signal was 0.0472 % of ANNNNAAN 8-mers.
With ACAAGAAA the binding signal was 0.0386 % of ANNNNAAN 8-mers.
AAGCAAAC was tested, and the binding signal was 0.0878 % of ANNNNAAN 8-mers.
With ACCTTAAG the binding signal was 0.0187 % of ANNNNAAN 8-mers.
With ATAGCAAT the binding signal was 0.0445 % of ANNNNAAN 8-mers.
For ATCTAAAG, the binding signal was 0.0503 % of ANNNNAAN 8-mers.
For ACTCCAAT, the binding signal was 0.0242 % of ANNNNAAN 8-mers.
In the case of AAATGAAT, the binding signal is reported as 0.181 % of ANNNNAAN 8-mers.
In the case of ATACCAAA, the binding signal is reported as 0.041 % of ANNNNAAN 8-mers.
For ACTCTAAT, the binding signal was 0.0316 % of ANNNNAAN 8-mers.
With AATCAAAT the binding signal was 0.419 % of ANNNNAAN 8-mers.
With ATCGCAAT the binding signal was 0.0328 % of ANNNNAAN 8-mers.
For ACATGAAG, the binding signal was 0.03 % of ANNNNAAN 8-mers.
With ATGCTAAG the binding signal was 0.0777 % of ANNNNAAN 8-mers.
For ATGTTAAG, the binding signal was 0.0835 % of ANNNNAAN 8-mers.
With ACGTTAAT the binding signal was 0.073 % of ANNNNAAN 8-mers.
For AGGTGAAG, the binding signal was 0.0339 % of ANNNNAAN 8-mers.
With AGATCAAA the binding signal was 0.0414 % of ANNNNAAN 8-mers.
For ATGCCAAT, the binding signal was 0.0609 % of ANNNNAAN 8-mers.
With AGTCTAAT the binding signal was 0.0761 % of ANNNNAAN 8-mers.
In the case of ACAACAAT, the binding signal is reported as 0.023 % of ANNNNAAN 8-mers.
In the case of ACTTTAAG, the binding signal is reported as 0.0332 % of ANNNNAAN 8-mers.
For ACACTAAC, the binding signal was 0.0117 % of ANNNNAAN 8-mers.
In the case of ACTACAAT, the binding signal is reported as 0.0285 % of ANNNNAAN 8-mers.
In the case of AGTTGAAC, the binding signal is reported as 0.0258 % of ANNNNAAN 8-mers.
For ATTCGAAT, the binding signal was 0.08 % of ANNNNAAN 8-mers.
AGGAGAAA was tested, and the binding signal was 0.0539 % of ANNNNAAN 8-mers.
AAAAGAAA was tested, and the binding signal was 0.119 % of ANNNNAAN 8-mers.
With AGATGAAA the binding signal was 0.0718 % of ANNNNAAN 8-mers.
For ATCCCAAC, the binding signal was 0.0172 % of ANNNNAAN 8-mers.
With AGAGTAAC the binding signal was 0.0234 % of ANNNNAAN 8-mers.
With AGCTGAAA the binding signal was 0.0261 % of ANNNNAAN 8-mers.
With ACCCCAAA the binding signal was 0.0109 % of ANNNNAAN 8-mers.
For AAACAAAT, the binding signal was 0.761 % of ANNNNAAN 8-mers.

What follows are sequences tested against T1, POU2 (OCT2 POU domain);BOB1 (OBF1, OCA-B) (human;human, UniProt P09086;Q16633 175-386;1-256, |) in the same assay as above. Settings: protein: recombinant;recombinant; copies: 1;1; dsDNA, one strand shown.
T1 sequence 1: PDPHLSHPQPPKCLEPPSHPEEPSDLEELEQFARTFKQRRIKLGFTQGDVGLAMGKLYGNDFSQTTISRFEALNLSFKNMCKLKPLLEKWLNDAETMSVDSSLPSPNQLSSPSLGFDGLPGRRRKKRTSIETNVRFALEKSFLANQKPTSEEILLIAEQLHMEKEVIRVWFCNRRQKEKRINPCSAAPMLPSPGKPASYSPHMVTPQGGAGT
T1 sequence 2: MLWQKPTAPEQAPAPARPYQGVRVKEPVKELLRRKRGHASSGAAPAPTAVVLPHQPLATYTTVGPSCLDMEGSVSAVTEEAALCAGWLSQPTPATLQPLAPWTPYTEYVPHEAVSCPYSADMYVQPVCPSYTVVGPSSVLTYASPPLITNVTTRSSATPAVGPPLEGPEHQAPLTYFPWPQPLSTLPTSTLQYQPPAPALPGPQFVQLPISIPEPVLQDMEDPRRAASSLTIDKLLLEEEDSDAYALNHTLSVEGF
Summary of the method: as §1
With ATCGCAAA the binding signal was 0.0413 % of ANNNNAAN 8-mers.
In the case of AAGAGAAA, the binding signal is reported as 0.038 % of ANNNNAAN 8-mers.
In the case of ACACAAAA, the binding signal is reported as 0.0363 % of ANNNNAAN 8-mers.
For ACAGAAAG, the binding signal was 0.0239 % of ANNNNAAN 8-mers.
With AATTGAAG the binding signal was 0.052 % of ANNNNAAN 8-mers.
ACTGAAAT was tested, and the binding signal was 0.0495 % of ANNNNAAN 8-mers.
ACAAGAAA was tested, and the binding signal was 0.0322 % of ANNNNAAN 8-mers.
AAGCAAAC was tested, and the binding signal was 0.057 % of ANNNNAAN 8-mers.
With ACCTTAAG the binding signal was 0.0281 % of ANNNNAAN 8-mers.
For ATAGCAAT, the binding signal was 0.0487 % of ANNNNAAN 8-mers.
ATCTAAAG was tested, and the binding signal was 0.0479 % of ANNNNAAN 8-mers.
For ACTCCAAT, the binding signal was 0.0231 % of ANNNNAAN 8-mers.
For AAATGAAT, the binding signal was 0.239 % of ANNNNAAN 8-mers.
For ATACCAAA, the binding signal was 0.038 % of ANNNNAAN 8-mers.
For ACTCTAAT, the binding signal was 0.0405 % of ANNNNAAN 8-mers.
AATCAAAT was tested, and the binding signal was 0.301 % of ANNNNAAN 8-mers.
For ATCGCAAT, the binding signal was 0.0347 % of ANNNNAAN 8-mers.
In the case of ACATGAAG, the binding signal is reported as 0.0355 % of ANNNNAAN 8-mers.
ATGCTAAG was tested, and the binding signal was 0.0726 % of ANNNNAAN 8-mers.
For ATGTTAAG, the binding signal was 0.0966 % of ANNNNAAN 8-mers.
In the case of ACGTTAAT, the binding signal is reported as 0.102 % of ANNNNAAN 8-mers.
AGGTGAAG was tested, and the binding signal was 0.0471 % of ANNNNAAN 8-mers.
In the case of AGATCAAA, the binding signal is reported as 0.0355 % of ANNNNAAN 8-mers.
In the case of ATGCCAAT, the binding signal is reported as 0.0627 % of ANNNNAAN 8-mers.
In the case of AGTCTAAT, the binding signal is reported as 0.0958 % of ANNNNAAN 8-mers.
ACAACAAT was tested, and the binding signal was 0.0305 % of ANNNNAAN 8-mers.
With ACTTTAAG the binding signal was 0.0322 % of ANNNNAAN 8-mers.
ACACTAAC was tested, and the binding signal was 0.014 % of ANNNNAAN 8-mers.
In the case of ACTACAAT, the binding signal is reported as 0.0338 % of ANNNNAAN 8-mers.
In the case of AGTTGAAC, the binding signal is reported as 0.0338 % of ANNNNAAN 8-mers.
With ATTCGAAT the binding signal was 0.102 % of ANNNNAAN 8-mers.
With AGGAGAAA the binding signal was 0.0471 % of ANNNNAAN 8-mers.
In the case of AAAAGAAA, the binding signal is reported as 0.0702 % of ANNNNAAN 8-mers.
In the case of AGATGAAA, the binding signal is reported as 0.0611 % of ANNNNAAN 8-mers.
For ATCCCAAC, the binding signal was 0.014 % of ANNNNAAN 8-mers.
AGAGTAAC was tested, and the binding signal was 0.0264 % of ANNNNAAN 8-mers.
For AGCTGAAA, the binding signal was 0.0239 % of ANNNNAAN 8-mers.
In the case of ACCCCAAA, the binding signal is reported as 0.0124 % of ANNNNAAN 8-mers.
With AAACAAAT the binding signal was 0.669 % of ANNNNAAN 8-mers.
